High-throughput results deposited in PubChem BioAssay by several laboratories.
A selection: hits, their analogues and other compounds. The true share with any hit is near 2.9%.
SMARCA2 act: increases SMARCA2 function in MMTV reporter cells | MG213 cells, MMTV-luciferase reporter, dexamethasone, overnight | activation, % at 9.1 µM | 1% of 370,000 active; in the data active means activation above about 7.8%;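 further: 0% = vehicle wells and 100% = reference activator wells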
FAS TE block: blocks the thioesterase domain of human fatty acid synthase | P49327 | recombinant FAS-TE, OMFH fluorogenic substrate, fluorescence endpoint | inhibition, % at 15 µM | 0.67% of 360,000 active | AID 602261;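 active means compounds whose normalised, plate-corrected inhibition of enzyme fluorescence in the single-dose primary screen is 50% or more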;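 further: 0% = DMSO with enzyme and 100% = substrate without enzyme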
GAA850 FXN act: frataxin GAA850 promoter activation. HEK293 lucGAA850 FXN promoter luciferase reporter, 24 h; percent of 10 µM SAHA response. activation, % at 6 µM. 0.56% of 360,000 active. AID 540364;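 active means activation above the average of all compounds screened plus 3 SD, cutoff fixed separately per campaign, cut at about 7.5% in these data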;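 further: 0% = DMSO wells and 100% = 10 µM SAHA wells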
proKLK7 act: proKLK7 (human) activation, primary screen. purified proKLK7, EDANS-DABCYL substrate fluorescence; 100% is mature enzyme control, 0% vehicle. activation, % at 7 µM. 0.9% of 370,000 active;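 active means activation above the mean of all tested compounds plus 3 SD, computed per campaign excluding outliers beyond control limits, cut at about 13% in these data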
proKLK7 act conf: proKLK7 activation, confirmation | AID 686949 | purified proKLK7, EDANS-DABCYL substrate fluorescence; scaled: vehicle 0, mature enzyme 100 | activation, % at 7 µM | shares compounds with proKLK7 act | 68% of 3,200 active;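 active means activation, as change over the incubation, above the mean of all tested compounds plus 3 SD, cut at about 13% in these data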
EDANS interfere: fluorescence interference counter-screen for KLK7 activators. EDANS-DABCYL substrate fluorescence interference, no enzyme, 4 h; solvent 0%, active enzyme control 100%. activation, % at 7 µM. AID 686952. 80% of 3,200 active. shares compounds with proKLK7 act;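 active means activation above the all-compound mean plus 3 SD, ignoring values outside control-based bounds, cut at about 4.8% in these data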;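 further: value is the 4 h activation minus the activation read at time zero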
K7 EDANS ctr: EDANS fluorescence interference in dose response, no enzyme. EC50, µM. shares compounds with proKLK7 act. 20% of 250 active. EDANS-DABCYL peptide fluorescence interference. AID 720493;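 active means compounds that raise the fluorescence signal in this interference counterscreen, with EC50 at or below 10 µM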;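 further: intact quenched peptide substrate alone read at 355 nm excitation and 520 nm emission; signal is fluorescence gain from T0 to T4 after four hours at room temperature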
Numbers without * were called inactive; i = inactive; . = no result shown.

SMILES | SMARCA2 act | FAS TE block | GAA850 FXN act | proKLK7 act | proKLK7 act conf | EDANS interfere | others
Cc1ccc2nc3c(cc(C(N)=S)c(=N)n3CCCOC(C)C)c(=O)n2c1 | 3.4 | -16.6 | -0.1 | 14.2* | 2.5 | 3.3
CC[C@@H]1C(c2ccc(F)cc2)=NN(c2ccccc2)[C@H]1C(=O)N1CCOC1=O | -1.0 | 11.0 | 1.4 | 81.0* | 64.4* | 53.7* | K7 EDANS ctr=7.35*
COc1ccc(C2Nc3ccccc3C(=O)N2NC(C)=O)cc1OC (centres undefined) | 2.3 | -6.0 | 1.3 | 11.1 | . | .
Cc1ccc(C)c(SCC(=O)Nc2ccc(C)c(S(=O)(=O)N3CCOCC3)c2)c1 | -2.1 | 15.8 | -0.4 | 0.7 | . | .
COc1ccc(-c2oc3c(c2C#CC(C)(C)O)C(OC)CCC3)cc1 (centres undefined) | 0.9 | -3.4 | . | 23.1* | -15.3 | -21.8
CCCN1CCN(CCCNC(=O)c2cc3c(s2)-c2c(C)cccc2OC3)CC1 | 0.5 | -4.4 | 2.1 | 42.3* | 63.0* | 70.5*
COc1ccc(CCNC(=O)COC(=O)c2ccccc2NCCO)cc1OC | -1.1 | -2.8 | 2.2 | 18.8* | 26.2* | 33.6*
O=C(Cc1c(F)cccc1Cl)N/N=C/c1cccs1 | -0.8 | -1.3 | 1.2 | 0.1 | . | .
Nc1ccc2nc3c(=O)n(C4CCCCC4)c(=O)[nH]c3nc2c1 | 3.8 | -163.3 | 6.2 | 14.5* | 8.1 | 7.6*
CC1CCN(C(=O)CCc2nc3cc(S(=O)(=O)N(C)C)ccc3n2C)CC1 | 3.6 | -0.7 | -2.9 | -0.2 | . | .
C=CCNc1ncnc2c1cnn2-c1cccc(C)c1 | 3.0 | -4.1 | 4.6 | 0.5 | . | .
Cc1cccc(OCC(=O)NNC(=O)C2CCN(c3ncnc4sc(C)c(C)c34)CC2)c1 | 0.8 | 0.1 | -1.0 | -0.3 | . | .
CC1=Nc2ccc(C)c3nc(C)cc(c23)N1c1ccc(C)cc1 | 0.1 | -0.7 | 3.4 | 70.0* | 2.4 | 0.2
CNc1cccc(-c2ccc(C(C)=O)s2)n1 | 3.2 | -5.0 | 4.4 | 1.0 | . | .
Cc1ccc(C)c(N=Cc2cc3c(cc2[N+](=O)[O-])OCO3)c1 | 1.7 | -32.6 | -0.8 | 0.7 | . | .
CC(=O)N1CCc2cc3nc(C)cc(C)c3cc21 | 1.0 | -6.1 | 0.8 | 25.5* | 1.9 | 3.1
CCOc1ccc(/C=C/C(=O)N(C)CC(=O)Nc2cccc(F)c2)cc1OCC | -1.4 | -12.5 | 0.9 | 105.9* | -9.9 | -10.1
COc1ccc(OC)c(/C=C/C(=O)N(C)CC(=O)Nc2ccc(N3CCOCC3)cc2)c1 | -2.0 | -6.0 | -0.1 | 20.8* | 19.2* | 14.8* | K7 EDANS ctr=>69.5
CCOC1=C2CN(S(=O)(=O)c3ccc(C)cc3)C(c3cccc(Cl)c3)CC2N(S(=O)(=O)c2ccc(Cl)cc2)C(c2ccccc2)C1 (centres undefined) | 0.7 | . | . | -0.1 | . | .
Cc1sc(-c2ccncc2)nc1OC(=O)c1ccc(F)cc1F | -2.9 | -3.9 | -0.1 | 13.6* | 12.8* | 10.6* | K7 EDANS ctr=i
COC(=O)COc1ccc(S(=O)(=O)N2CCN(c3ccccc3F)CC2)cc1C | -3.2 | 22.2 | 0.1 | 0.4 | . | .
CC(=O)Nc1ccc2nc3ccccc3nc2c1 | 1.8 | -6.2 | 4.6 | 43.3* | 45.5* | 42.5*
COc1ccc(-n2c(O)c(/C=N/NS(=O)(=O)c3cccc([N+](=O)[O-])c3)c3ccccc3c2=O)cc1OC | -0.7 | -11.5 | 1.7 | 24.2* | 76.8* | 66.9*
CCn1c(=N)c(C(=O)NC)cc2c(=O)n3cccc(C)c3nc21 | -1.3 | -12.1 | 0.6 | 75.6* | 67.3* | 72.9*
O=C(CCC(=O)OCc1ccc(Cl)cc1)Nc1cccc([N+](=O)[O-])c1 | 5.9 | 24.3 | -0.5 | -0.7 | . | .
SMILES | SMARCA2 act | FAS TE block | GAA850 FXN act | proKLK7 act | proKLK7 act conf | EDANS interfere | others
COc1cc(OC)cc(C(=O)OCCCOC(=O)c2cc(OC)cc(OC)c2)c1 | -1.7 | 23.1 | 1.2 | 0.1 | . | .
CC(C)N(C(=O)[C@H]1C[C@H](CC(=O)NCCCN(C)C)C(=O)N2CCc3c([nH]c4cc(-c5ccco5)ccc34)[C@]12C)C(C)C | 3.7 | -4.2 | 0.3 | 103.1* | 72.8* | 87.8*
O=C1C=C(c2ccccc2)C[C@H](c2cccs2)[C@H]1n1nnc([N+](=O)[O-])n1 | 1.0 | 20.5 | -2.6 | -0.3 | . | .
Nc1ccc(-c2ncc(-c3ccccc3)o2)cc1 | -8.6 | 2.6 | -13.7 | 21.3* | 6.6 | 3.2
COCCNS(=O)(=O)c1ccc2c(c1)C(=NO)c1cc(S(=O)(=O)NCCOC)ccc1-2 | -4.9 | -84.9 | -2.1 | 13.7* | 0.9 | -1.3
Cc1ccc(C)c(N2C(=O)c3ccc(C(=O)OCC(=O)c4c(N)n(C)c(=O)n(C)c4=O)cc3C2=O)c1 | -1.5 | 30.1 | -0.7 | 0.8 | . | .
COC(=O)C1=CN(c2ccc(OC)cc2OC)C(N)=C(C#N)C1c1ccccc1F (centres undefined) | -0.7 | . | . | 113.9* | 18.8* | 40.6*
Cc1ccc2oc(=O)cc(CN3CC(C)OC(C)C3)c2c1 (centres undefined) | -2.0 | -6.6 | 2.9 | 0.8 | . | .
Cc1ccc2oc(=O)c3cc(C(=O)NCCCN4CCCC(C)C4)sc3c2c1 (centres undefined) | 2.6 | -7.1 | -1.5 | 0.1 | . | .
CC[C@]12c3[nH]c4cc(-c5ccco5)ccc4c3CCN1C(=O)[C@@H](CC(=O)NCCN1CCOCC1)C[C@@H]2C(=O)N1CCN(C(=O)C2CC2)CC1 | -0.1 | -2.6 | 0.7 | 110.5* | 75.5* | 83.3*
Oc1ccccc1C=NN=Cc1ccccc1Cl | 0.3 | 19.6 | 5.1 | 0.7 | . | .
COc1ccc(OCC(=O)Nc2cccc(-c3nc4ccccc4[nH]3)c2)cc1 | 0.7 | 7.9 | 0.5 | 0.3 | . | .
COc1ccccc1-c1cc(C(F)(F)F)c(C#N)c(=O)[nH]1 | -1.2 | -1.0 | 1.7 | 7.0 | . | .
CC(=O)Nc1ccc2nc(-c3cccs3)[nH]c2c1 | 5.3 | -5.7 | 7.2 | 16.1* | 35.9* | 27.6* | K7 EDANS ctr=8.23*
COC(=O)c1ccc(NC(=S)Nc2ccccc2)cc1 | 1.6 | -1.0 | 0.4 | 0.2 | . | .
COc1cc2cc(Oc3ccc4ccc(=O)oc4c3)c(=O)oc2cc1O[C@@H]1O[C@H](CO)[C@@H](O)[C@H](O)[C@H]1O | 4.7 | -0.6 | -0.2 | 25.4* | 36.0* | 48.8*
CCN(CC)C(=O)c1nc[nH]c1C(=O)N(CC)CC | -2.2 | -10.9 | 0.4 | 0.2 | . | .
O=c1c2cc(N3CCOCC3)ccc2[nH]c(=S)n1CCN1CCCC1 | -1.7 | -9.7 | -2.4 | 80.0* | 45.6* | 53.6*
COc1ccc(CNC(=O)CSc2n[nH]c(N)n2)cc1 | 1.0 | -5.8 | 2.0 | -0.4 | . | .
